Measurements published in the supplement of paper PMC8728848.
The full list was thinned out, with the strongest signals kept by preference.

Legend:
Assay in all cases: glycan array binding signal (z-score within array); higher = stronger binding
Settings in all cases: glycan notation: IUPAC condensed, linker removed
[1] = target: Fuc(a1-2)Gal(b1-3)GlcNAc(b1-3)Gal(b1-4)Glc
In short: (§1)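 Arrays were curated from the Consortium for Functional Glycomics database, 3228 in total, and kept only where the protein sequence was available. Binding is expressed as a within-array Z-score. This score was averaged across arrays of the same protein sequence at different concentrations or buffers and across linkers, and negative values can be read as non-binding.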

[2] = target: Fuc(a1-2)Gal(b1-3)GlcNAc(b1-3)[Gal(b1-4)GlcNAc(b1-6)]Gal(b1-4)Glc
In short: as §1

[3] = target: Fuc(a1-2)Gal(b1-3)[Fuc(a1-4)]GlcNAc(b1-2)Man(a1-3)[Fuc(a1-2)Gal(b1-3)[Fuc(a1-4)]GlcNAc(b1-2)Man(a1-6)]Man(b1-4)GlcNAc(b1-4)GlcNAc
In short: as §1

[4] = target: Fuc(a1-2)Gal(b1-4)Glc6S
In short: as §1

[5] = target: Fuc(a1-2)Gal(b1-4)[Fuc(a1-3)]GlcNAc(b1-2)Man(a1-3)[Fuc(a1-2)Gal(b1-4)[Fuc(a1-3)]GlcNAc(b1-2)Man(a1-6)]Man(b1-4)GlcNAc(b1-4)GlcNAc
In short: as §1

[6] = target: Fuc(a1-2)Gal(b1-4)[Fuc(a1-3)]GlcNAc(b1-2)[Fuc(a1-2)Gal(b1-4)[Fuc(a1-3)]GlcNAc(b1-4)]Man(a1-3)[Fuc(a1-2)Gal(b1-4)[Fuc(a1-3)]GlcNAc(b1-2)Man(a1-6)]Man(b1-4)GlcNAc(b1-4)GlcNAc
In short: as §1

[7] = target: Fuc(a1-2)[Gal(a1-3)]Gal(b1-3)GlcNAc(b1-2)Man(a1-3)[Fuc(a1-2)[Gal(a1-3)]Gal(b1-3)GlcNAc(b1-2)Man(a1-6)]Man(b1-4)GlcNAc(b1-4)[Fuc(a1-6)]GlcNAc
In short: as §1

[8] = target: Fuc(a1-2)[GalNAc(a1-3)]Gal
In short: as §1

[9] = target: Gal(a1-3)Gal(b1-4)GlcNAc(b1-3)GalNAc
In short: as §1

[10] = target: Gal(b1-3)GalNAc(b1-3)Gal(a1-4)Gal(b1-4)Glc
In short: as §1

[11] = target: Gal(b1-3)GalNAc(b1-4)[Neu5Ac(a2-3)]Gal(b1-4)Glc
In short: as §1

[12] = target: Gal(b1-3)GlcNAc(b1-3)Gal(b1-4)GlcNAc(b1-6)[Gal(b1-3)GlcNAc(b1-3)]Gal(b1-4)Glc
In short: as §1

[13] = target: Gal(b1-3)GlcNAc(b1-6)Gal(b1-4)GlcNAc
In short: as §1

[14] = target: Gal(b1-3)[Neu5Ac(b2-6)]GalNAc
In short: as §1

[15] = target: Gal(b1-4)GlcNAc
In short: as §1

[16] = target: Gal3S(b1-4)Glc6S
In short: as §1

[17] = target: Gal6S(b1-3)GlcNAc6S
In short: as §1

[18] = target: GlcA(b1-3)GlcNAc
In short: as §1

[19] = target: GlcNAc(a1-4)Gal(b1-4)GlcNAc(b1-3)Gal(b1-4)GlcNAc
In short: as §1

[20] = target: GlcNAc(b1-2)Gal(b1-3)GalNAc
In short: as §1

[21] = target: GlcNAc(b1-3)Gal(b1-3)GalNAc
In short: as §1

[22] = target: GlcNAc(b1-3)Gal(b1-4)GlcNAc
In short: as §1

[23] = target: Man(a1-2)Man(a1-6)[Man(a1-3)]Man(a1-6)[Man(a1-2)Man(a1-2)Man(a1-3)]Man(b1-4)GlcNAc(b1-4)GlcNAc
In short: as §1

[24] = target: Neu5Ac(a2-3)Gal
In short: as §1

[25] = target: Neu5Ac(a2-3)Gal(b1-3)GalNAc(b1-4)[Neu5Ac(a2-3)]Gal(b1-4)Glc
In short: as §1

[26] = target: Neu5Ac(a2-3)Gal(b1-3)[Fuc(a1-4)]GlcNAc(b1-3)Gal(b1-3)[Fuc(a1-4)]GlcNAc
In short: as §1

[27] = target: Neu5Ac(a2-3)Gal(b1-4)GlcNAc(b1-3)Gal
In short: as §1

[28] = target: Neu5Ac(a2-3)Gal(b1-4)GlcNAc(b1-6)[Gal(b1-3)]GalNAc
In short: as §1

[29] = target: Neu5Ac(a2-3)Gal(b1-4)[Fuc(a1-3)]GlcNAc(b1-3)Gal(b1-4)GlcNAc
In short: as §1

[30] = target: Neu5Ac(a2-6)Gal(b1-4)GlcNAc(b1-2)Man(a1-3)[Neu5Ac(a2-6)Gal(b1-4)GlcNAc(b1-2)Man(a1-6)]Man(b1-4)GlcNAc(b1-4)GlcNAc
In short: as §1

[31] = target: Neu5Ac(a2-8)Neu5Ac(a2-3)Gal(b1-3)GalNAc(b1-4)[Neu5Ac(a2-8)Neu5Ac(a2-3)]Gal(b1-4)Glc
In short: as §1

[32] = target: Neu5Ac(b2-6)GalNAc
In short: as §1

[33] = target: Neu5Gc(a2-3)Gal(b1-3)GlcNAc
In short: as §1

[34] = target: Neu5Gc(a2-3)Gal(b1-4)GlcNAc
In short: as §1

[35] = target: Neu5Gc(b2-6)Gal(b1-4)GlcNAc
In short: as §1

B1: MFG-E8 (Homo sapiens), Q08431 (protein)
chain: MPRPRLLAALCGALLCAPSLLVALDICSKNPCHNGGLCEEISQEVRGDVFPSYTCTCLKGYAGNHCETKCVEPLGLENGNIANSQIAASSVRVTFLGLQHWVPELARLNRAGMVNAWTPSSNDDNPWIQVNLLRRMWVTGVVTQGASRLASHEYLKAFKVAYSLNGHEFDFIHDVNKKHKEFVGNWNKNAVHVNLFETPVEAQYVRLYPTSCHTACTLRFELLGCELNGCANPLGLKNNSIPDKQITASSSYKTWGLHLFSWNPSYARLDKQGNFNAWVAGSYGNDQWLQVDLGSSKEVTGIITQGARNFGSVQFVASYKVAYSNDSANWTEYQDPRTGSSKIFPGNWDNHSHKKNLFETPILARYVRILPVAWHNRIALRLELLGC
[1]
  glycan array binding signal (z-score): -0.126
[2]
  glycan array binding signal (z-score): -0.539
[3]
  glycan array binding signal (z-score): 2.2
[4]
  glycan array binding signal (z-score): -0.507
[5]
  glycan array binding signal (z-score): 2.88
[6]
  glycan array binding signal (z-score): 2.94
[7]
  glycan array binding signal (z-score): -0.115
[8]
  glycan array binding signal (z-score): -0.746
[9]
  glycan array binding signal (z-score): -0.233
[10]
  glycan array binding signal (z-score): -0.572
[11]
  glycan array binding signal (z-score): -0.7
[12]
  glycan array binding signal (z-score): 2.38
[13]
  glycan array binding signal (z-score): -0.672
[14]
  glycan array binding signal (z-score): 0.07
[15]
  glycan array binding signal (z-score): -0.753
[16]
  glycan array binding signal (z-score): 6.38
[17]
  glycan array binding signal (z-score): 3.63
[18]
  glycan array binding signal (z-score): 0.43
[19]
  glycan array binding signal (z-score): 3.21
[20]
  glycan array binding signal (z-score): -0.68
[21]
  glycan array binding signal (z-score): 0.268
[22]
  glycan array binding signal (z-score): -0.62
[23]
  glycan array binding signal (z-score): 2.16
[24]
  glycan array binding signal (z-score): -0.156
[25]
  glycan array binding signal (z-score): 1.61
[26]
  glycan array binding signal (z-score): 1.24
[27]
  glycan array binding signal (z-score): 0.052
[28]
  glycan array binding signal (z-score): -0.167
[29]
  glycan array binding signal (z-score): -0.126
[30]
  glycan array binding signal (z-score): 1.09
[31]
  glycan array binding signal (z-score): -0.776
[32]
  glycan array binding signal (z-score): 1.84
[33]
  glycan array binding signal (z-score): -0.636
[34]
  glycan array binding signal (z-score): 1
[35]
  glycan array binding signal (z-score): -0.408
